AMA1 RON2 block – inhibitors of Plasmodium falciparum AMA1-RON2 interaction. AlphaScreen AMA1-biotinylated RON2 peptide binding. Potency, µM (doses to about 58.2 µM), inactives show top-dose activity change, negative = inhibition, actives largely listed as inhibitors. hit rate 0.2% among 360,000. AID 720542;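 also: potency is read from the fitted curve at half-maximal effect; 0% = vehicle wells and -100% = peptide control; nearly all actives have a fitted effect of over 45% in size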
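AMA1 (3D7) with his tag at 25 nM final met compounds first, then biotinylated RON2 peptide at 25 nM; detection used donor plus acceptor beads, 10 µg/mL apiece, read by AlphaScreen after 30 min at room temperature.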
CHX counter – affects cycloheximide protein synthesis inhibition readout, counter-screen; AID 2314; hit rate 12% among 300,000; max response, %; cell reporter, cycloheximide protein synthesis inhibition counterscreen; in the data active = max response mostly above about 13%, no sharp cut-off; inactive = mostly below about 14%; also: read at 38.3 µM for the half of the compounds with a filed dose; 0% is about no effect
HCV inhibitor – inhibitors of hepatitis C virus infection | Huh7.5.1 HCVcc-Cre infection, luciferase reporter, 44 h | Potency, µM (titrated, usually from 41.8 µM), for inactives: at the top dose activity change, negative = inhibition, usual class: inhibitors | hit rate 3.4% among 340,000 | AID 651820; also: potency is read from the fitted curve at half-maximal effect; % is scaled to controls: 0 for no effect and ±100 for the full control effect
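Whole-lifecycle infectious HCVcc-Cre system; cells 1,000/well, compound then virus (~0.5 moi) added 4 h after plating, 44 h culture. Luciferase read 15 sec following 15 min substrate incubation, room temp.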
Pf growth 96h – P. falciparum growth inhibition at 96 hours; P. falciparum luciferase reporter growth, 96 h; Potency, µM (series often up to 28.7 µM), for inactives: top-dose activity change, negative = inhibition, actives largely listed as inhibitors; hit rate 6.9% among 320,000; AID 504834; also: potency is read from the fitted curve at half-maximal effect; % is scaled to controls: 0 for no effect and ±100 for the full control effect
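Delayed-death screen, second-generation endpoint: infected erythrocytes, 2% hematocrit, 0.05% parasitemia final; 96 hours at 37 C, 5% CO2; luciferase detection reagent; luminescence decrease equals reduced growth.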
Pf growth 48h – P. falciparum growth inhibition at 48 hours (one generation); hit rate 5.9% among 310,000; P. falciparum luciferase growth in erythrocytes, 48 h; AID 504832; Potency, µM (titrated, usually from 28.7 µM), inactives show at the top dose activity change, negative = inhibition, actives largely listed as inhibitors; also: potency is read from the fitted curve at half-maximal effect; % is scaled to controls: 0 for no effect and ±100 for the full control effect
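Luminescence readout; reporter = integrated firefly luciferase in P. falciparum. RBC culture at 2% hematocrit, 0.1% parasitemia final, 37 C/5% CO2; decreased signal taken as growth inhibition.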
Shiga toxin inh – inhibitors of Shiga toxin in Vero cells. hit rate 9.2% among 290,000. inhibition, % at 38.7 µM. AID 2315. Vero cells, Shiga toxin protein synthesis inhibition reporter; in the data active = inhibition mostly above about 28%, no sharp cut-off; inactive = mostly below about 43%; also: 0% is about no effect
* = called active by the depositor; ? = inconclusive; nt = no result shown; [ ] = remark or other dose. Shown are actives, neighbours in structure and some others; about 21% of the full set was active somewhere. Unless noted, calls follow the shape of the dose curve; as a rule, active = well fitted curve in the direction sought with a large enough effect; inconclusive = small, poorly fitted or top-dose-only effect, or another doubt; inactive = no such curve, though single readings can be large; an effect the other way counts as inactive or inconclusive.

SMILES	AMA1 RON2 block	CHX counter	HCV inhibitor	Pf growth 96h	Pf growth 48h	Shiga toxin inh
CCN1CCCC1CNCc1cccc(OC)c1OCc1ccccc1 (stereo unspecified)	-4.4%	2.7	12.5%	11.7µM*	-26.4%	-5.1
Cc1cccc(C)c1-n1nnnc1C1c2ccccc2C(=O)N1CCCn1ccnc1 (stereo unspecified)	-1.1%	nt	nt	nt	nt	nt
CCOC(=O)c1cc(OCC)c2c(ccc3cc(OC)ccc32)n1	-6.1%	nt	nt	nt	nt	nt
O=S(=O)(NCCc1nc2ccccc2[nH]1)c1ccccc1	26.5%	nt	10.1%	nt	nt	nt
CCN(Cc1ccncc1)C(=O)c1ccc(Br)o1	3.5%	-1.0	3.7%	3.1%	9.1%	-4.7
O=C(/C=C/c1ccco1)NC(=S)Nc1cccc(-c2nc3ccccc3s2)c1	25.8%	nt	10µM*	nt	nt	nt
Cc1cc(F)ccc1S(=O)(=O)N1CCC2(CC1)OCCN2S(=O)(=O)c1cccs1	-5.2%	nt	?	?	?	nt
CCc1cccc(Nc2cnn(C34C[C@@H]5C[C@@H](CC(CC(=O)O)(C5)C3)C4)c(=O)c2Cl)c1	3.0%	-3.9	-2.2%	-27.8%	?	-11.9
COc1ccc(O)c(CN2CC3CCC(CC3)C2)c1	-10.7%	nt	-12.2%	nt	nt	nt
COc1ccc2oc(=O)c(C(=O)N3CCN(c4ccccc4)CC3)cc2c1	-8.4%	19.2*	0.1%	nt	0.0%	78.0
COc1ccc(NC(=O)C2Cc3ccccc3CN2C(=O)c2ccco2)cc1 (stereo unspecified)	-5.3%	20.5*	-1.9%	4.8%	-0.6%	43.2
CCOc1ccc(CSc2nc(C)cc(COC)c2C#N)cc1OCC	8.8%	-2.5	?	-14.7%	13.1µM*	6.0
COc1cc([N+](=O)[O-])ccc1NC(=O)C1C2C=CC(C2)C1C(=O)O (stereo unspecified)	-14.2%	-1.6	18.9%	11.7µM*	?	nt
CN(C(=O)c1cccc(NC(=O)Cc2ccc(NC(=O)C3CCCN(C(=O)C4CC4)C3)cc2)c1)C1CCCCC1 (stereo unspecified)	-2.2%	nt	15.5%[8.37 µM]	nt	nt	nt
CCCNc1ccc(C(=O)OCC)cc1[N+](=O)[O-]	?	52.0*	?	0.3%	193.0%	83.0*
Cc1ccc(S(=O)(=O)N2CCCC2CNC(=O)C(=O)NCc2ccc3c(c2)OCO3)cc1 (stereo unspecified)	-8.1%	nt	nt	nt	nt	nt
COc1ccc(Cl)cc1Nc1cc(C)nc2ccccc12	-8.4%	nt	11.2µM*	nt	nt	nt
c1ccc(COc2ncnc3c2ncn3CCCNCc2ccc3c(c2)OCO3)cc1	6.4%	nt	-18.0%[8.37 µM]	nt	nt	nt
COc1ccc(C(=O)N2CCN(c3ccccc3Cl)CC2)cc1S(=O)(=O)NC1CC1	-10.6%	nt	4.6%	?	?	nt
CSc1nc(NCc2ccco2)c2c3c(sc2n1)CN(C)CC3	nt	-2.6	nt	-2.7%[5.75 µM]	2.94µM*	-13.2
NS(=O)(=O)c1ccc(NC(=O)c2ccc(CNS(=O)(=O)c3cc(C(F)(F)F)ccc3Cl)cc2)cc1	-5.1%	-2.4	-14.0%	-7.3%	20.8%	-13.0
COc1cc(/C=C2/CC/C(=C/c3ccc(O)c(OC)c3)C2=O)ccc1O	-20.4%	11.2	12.6µM*	?	3.29µM*	52.0
COc1ccc2cc3cc(C(=O)NCCN4CCc5ccccc5C4)oc3nc2c1	-0.6%	20.7	?	?	3.29µM*	36.5*
Cc1noc2ncnc(Sc3ccc(Br)cc3)c12	12.3%	-1.6	31.6µM*	?	?	4.0
CC1CCN(CC(=O)Nc2ccccc2C(=O)c2ccccc2)CC1	4.5%	1.1	-10.3%	60.6%	-23.0%	11.4
COC(=O)Nc1c(-c2ccccc2)nc2ccc(Cl)cn12	11.2%	-2.5	8.2%	?	1.9%	-3.5
CCc1nc(N2CCN(C(=O)c3ccco3)CC2)c(C#N)c2c1COC(C)(C)C2	-1.9%	3.0	22.4µM*	?	10.4µM*	-2.5
Cc1csc(NC(=O)CSc2nsc(SCC(=O)Nc3nc(C)cs3)c2C#N)n1	-8.3%	41.2*	?	-23.3%	244.7%	117.4*
COCc1c(C(=O)OCC(=O)N2c3ccccc3NC(=O)C2(C)C)oc2ccccc12	8.2%	1.2	?	11.7µM*	?	-8.8

Screening results (PubChem BioAssay)
